PubChem BioAssay (Tox21)
Inconclusive results are not listed. Activity calls are given as the source filed them. Unless noted, calls come from the whole dose curve; as a rule, active = well fitted curve in the direction sought with a large enough effect in the repeat runs; inconclusive = weak or mixed curves; inactive = no such curve, though single readings can be large; an effect the other way counts as inactive or inconclusive.

Legend:
[1] = qHTS assay to identify small molecule agonists of the progesterone receptor (PR) signaling pathway - cell viability counter screen (AID 1346799; calls by dose curve; note: nearly all actives have a fitted effect of over 45% in size)
Method in brief: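 Cytotoxicity in PR-bla HEK293T cells: 16 h compound, 37C; CellTiter-Glo added post-FRET read; luminescence after 30 min RT.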

[2] = qHTS assay to identify small molecule antagonists of the TGF-beta/Smad signaling pathway - cell viability counter screen (AID 1346824); note: nearly all actives have a fitted effect of over 50% in size
Method in brief: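 Cytotoxicity counter-screen run in the same wells as the beta-lactamase Smad reporter read: CellTiter-Glo luminescence after 30 min at room temperature. HEK 293T SBE-bla cells had 5 hr compound exposure at 37 C with TGF-beta1 (0.25 ng/mL stock).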

[3] = qHTS assay to identify small molecule agonists of the TGF-beta/Smad signaling pathway - cell viability counter screen (AID 1346829); note: top concentration of the series differs between compounds; nearly all actives have a fitted effect of over 45% in size
Method in brief: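 Compound-treated SBE-bla HEK 293T cells (5 hr, 37 C) were assessed for viability with CellTiter-Glo in parallel with the reporter read.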

[4] = qHTS assay to identify small molecule agonists of the TGF-beta/Smad signaling pathway (AID 1346859; active = well fitted activation curve with a large enough effect in the signal ratio in the repeat runs, not every such curve was filed as active; the % refers to the signal ratio; note: series mostly up to about 77 µM)
Method in brief: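 Stable Smad binding element-beta-lactamase HEK 293T cells; 5 hr compound exposure at 37 C under 5% CO2; 2 hr room-temperature substrate step; fluorescence excited at 405 nm, collected at 460 nm and 530 nm.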

[5] = biological target: Thyrotropin-releasing hormone receptor (Homo sapiens) (UniProt P34981); assay: qHTS assay to identify small molecule antagonists of the thyrotropin-releasing hormone receptor (TRHR) signaling pathway (AID 1346877; active = well fitted inhibition curve with a large enough effect in the repeat runs, not every such curve was filed as active; note: series mostly up to about 51 µM)
Method in brief: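 HEK293/TRHR cells, 18 h, 37 °C; Ca2+ dye 2 h; cpd 5 min RT; TRH 1 nM final; fluorescence read 3 min, 1 s intervals; 15 concs, triplicate.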

[6] = Caspase-3/7 induction in CHO-K1 cells by small molecules, qHTS cell viability counter screen (AID 1346979); note: nearly all actives have a fitted effect of over 35% in size; note: potency is the fitted concentration of half-maximal effect
Method in brief: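 To flag cytotoxic compounds, treated CHO-K1 wild-type cells were given CellTiter-Fluor at 16hr and read fluorescently after 1hr at 37C; the caspase-3/7 luminescence was measured in these same wells.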

[7] = Caspase-3/7 induction in CHO-K1 cells by small molecules, qHTS assay (AID 1346980); note: nearly all actives have a fitted effect of over 15% in size; note: potency is the fitted concentration of half-maximal effect
Method in brief: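 Luminescent Caspase-Glo 3/7 read (30min, room temperature) quantified apoptosis induction. Cells were wild-type CHO-K1, treated with compound for 17hr at 37 C and 5% CO2.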

[8] = biological target: Nuclear receptor subfamily 1 group I member 2 (Homo sapiens) (UniProt O75469); assay: Human pregnane X receptor (PXR) small molecule agonists, qHTS assay (AID 1346982); note: nearly all actives have a fitted effect of over 35% in size; note: potency is the fitted concentration of half-maximal effect
Method in brief: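 HepG2 PXR-Luc reporter line, 5% charcoal-stripped FBS; 5 hr pre-incubation, compound (DMSO) 24 hr at 37 C/5% CO2; ONE-Glo 30 min RT; luminescence read-out.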

[9] = biological target: Cytochrome P450 2C19 (Homo sapiens) (UniProt P33261); assay: Cytochrome P450 Family 2 Subfamily C Member 19 (CYP2C19) small molecule antagonists: luciferase reporter qHTS assay (AID 1671197); note: nearly all actives have a fitted effect of over 65% in size; note: potency is the fitted concentration of half-maximal effect; for activity change, negative = inhibition: series mostly up to about 120 µM
Method in brief: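 P450-Glo CYP2C19 screening system; proluciferin substrate; DMSO compound stocks; 10 min RT preincubation; NADPH regeneration, 1 h at 37C; luciferin detection reagent, 20 min RT; luminescence as RLU.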

[10] = biological target: Cytochrome P450 2C9 (Homo sapiens) (UniProt P11712); assay: Cytochrome P450 Family 2 Subfamily C Member 9 (CYP2C9) small molecule antagonists: luciferase reporter qHTS assay (AID 1671198); note: nearly all actives have a fitted effect of over 50% in size; note: potency is the fitted concentration of half-maximal effect; for activity change, negative = inhibition: series mostly up to about 120 µM
Method in brief: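 Enzyme-substrate mix preincubated with compound 10 min at room temperature; reaction started with NADPH regeneration solution, 1 h 37C. Luminescent luciferin product read after 20 min detection reagent.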

[11] = biological target: Voltage-gated inwardly rectifying potassium channel KCNH2 (Homo sapiens) (UniProt Q12809); assay: Human Ether-a-go-go-Related Gene (hERG) channel small molecule antagonists: fluorescence cell-based qHTS assay (AID 1671200); note: nearly all actives have a fitted effect of over 50% in size; note: potency is the fitted concentration of half-maximal effect;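 for activity change, negative = inhibition: hERG-expressing U2OS cells given a thallium stimulus after FluxOR II dye loading; series mostly up to about 77 µM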
Method in brief: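 Measured: Tl+ flux via fluorescence (480/540 nm) in hERG-expressing U2OS cells after 1 h dye loading at room temperature.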

[12] = Caspase-3/7 induction in HepG2 cells by small molecules, qHTS assay (AID 1346978); note: nearly all actives have a fitted effect of over 15% in size; note: potency is the fitted concentration of half-maximal effect
Method in brief: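 Caspase-3/7 induction was measured by Caspase-Glo 3/7 luminescence (30 min, room temperature) after a 17 hr compound exposure of wild-type HepG2 cells seeded at 2,000 per well and pre-incubated 5 hr.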

[13] = Caspase-3/7 induction in HepG2 cells by small molecules, qHTS cell viability counter screen (AID 1346981); note: nearly all actives have a fitted effect of over 30% in size; note: potency is the fitted concentration of half-maximal effect; for activity change, negative = cytotoxicity: series mostly up to about 92 µM
Method in brief: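 Fluorescence read-out of live-cell protease activity (CellTiter-Fluor) after 1 hr with reagent. This was measured in the same wells as the caspase-3/7 luminescence, on HepG2 cells exposed to DMSO-dissolved compounds for 16 hr at 37 C.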

[14] = biological target: Cytochrome P450 2D6 (Homo sapiens) (UniProt P10635); assay: Cytochrome P450 Family 2 Subfamily D Member 6 (CYP2D6) small molecule antagonists: luciferase reporter qHTS assay (AID 1671196); note: nearly all actives have a fitted effect of over 50% in size; note: potency is the fitted concentration of half-maximal effect; for activity change, negative = inhibition: series mostly up to about 120 µM
Method in brief: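 Luminogenic proluciferin substrate, CYP2D6 enzyme; 10 min RT preincubation with compound, NADPH regeneration system added, 1 h RT. Stop/detection reagent, 20 min RT, luminescence read (RLU). Signal proportional to CYP activity.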

[15] = Human pregnane X receptor (PXR) small molecule agonists, qHTS cell viability counter screen (AID 1346977); note: nearly all actives have a fitted effect of over 50% in size
Method in brief: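 Readout is CellTiter-Fluor fluorescence from PXR-Luc HepG2 cells. Plated cells rested 5hr, then were treated with compounds for 24hr at 37C and 5% CO2, with reagent present during the last hour.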

[16] = biological target: Cytochrome P450 1A2 (Homo sapiens) (UniProt P05177); assay: Cytochrome P450 Family 1 Subfamily A Member 2 (CYP1A2) small molecule antagonists: luciferase reporter qHTS assay (AID 1671199); note: nearly all actives have a fitted effect of over 50% in size; note: potency is the fitted concentration of half-maximal effect; for activity change, negative = inhibition: series mostly up to about 120 µM
Method in brief: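 Luminescence readout (relative luminescence units) after luciferin detection reagent, 20 min RT. Preceded by 1 h room-temperature CYP1A2 reaction with NADPH regeneration solution following 10 min compound preincubation with enzyme and proluciferin substrate. Furafylline positive control.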

[17] = biological target: Thyrotropin-releasing hormone receptor (Homo sapiens) (UniProt P34981); assay: qHTS assay to identify small molecule agonists of the thyrotropin-releasing hormone receptor (TRHR) signaling pathway (AID 1346891; calls by dose curve;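 note: HEK293 cells expressing TRHR with calcium dye readout; series mostly up to about 58 µM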)
Method in brief: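 In 1536-format, 1500 TRHR-Hek293 cells per well grew 18 h, took up calcium dye for 2 h at 37 °C, received compound, and were read kinetically; 15-point titrations, triplicates.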
% is set by controls: 0 for no effect and ±100 for the full control effect.

Sequence of Cytochrome P450 2D6 (Homo sapiens) (P10635 whole entry, looked up): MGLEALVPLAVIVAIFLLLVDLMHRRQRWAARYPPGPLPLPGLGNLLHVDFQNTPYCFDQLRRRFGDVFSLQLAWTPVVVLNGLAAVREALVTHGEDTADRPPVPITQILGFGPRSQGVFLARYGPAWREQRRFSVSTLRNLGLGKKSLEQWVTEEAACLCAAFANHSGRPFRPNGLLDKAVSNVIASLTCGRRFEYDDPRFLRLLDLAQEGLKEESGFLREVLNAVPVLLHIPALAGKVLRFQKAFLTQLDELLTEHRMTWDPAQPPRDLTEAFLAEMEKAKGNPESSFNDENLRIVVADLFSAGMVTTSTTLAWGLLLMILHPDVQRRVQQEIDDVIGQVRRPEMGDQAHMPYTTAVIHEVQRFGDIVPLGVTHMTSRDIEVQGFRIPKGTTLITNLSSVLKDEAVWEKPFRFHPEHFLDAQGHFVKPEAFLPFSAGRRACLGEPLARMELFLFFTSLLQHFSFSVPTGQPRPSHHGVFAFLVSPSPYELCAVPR
Sequence of Thyrotropin-releasing hormone receptor (Homo sapiens) (P34981 whole entry, looked up): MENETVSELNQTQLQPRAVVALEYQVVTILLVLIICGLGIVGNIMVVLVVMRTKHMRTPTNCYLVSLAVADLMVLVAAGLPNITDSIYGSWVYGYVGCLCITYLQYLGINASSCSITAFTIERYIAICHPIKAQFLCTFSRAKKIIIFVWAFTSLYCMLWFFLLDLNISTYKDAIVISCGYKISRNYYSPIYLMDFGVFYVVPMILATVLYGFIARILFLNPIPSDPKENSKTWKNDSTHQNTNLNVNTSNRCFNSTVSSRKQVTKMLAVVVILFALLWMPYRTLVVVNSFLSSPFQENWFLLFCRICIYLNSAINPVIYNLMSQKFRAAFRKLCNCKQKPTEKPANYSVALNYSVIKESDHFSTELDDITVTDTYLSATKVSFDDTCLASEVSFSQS
Sequence of Cytochrome P450 2C9 (Homo sapiens) (P11712 whole entry, looked up): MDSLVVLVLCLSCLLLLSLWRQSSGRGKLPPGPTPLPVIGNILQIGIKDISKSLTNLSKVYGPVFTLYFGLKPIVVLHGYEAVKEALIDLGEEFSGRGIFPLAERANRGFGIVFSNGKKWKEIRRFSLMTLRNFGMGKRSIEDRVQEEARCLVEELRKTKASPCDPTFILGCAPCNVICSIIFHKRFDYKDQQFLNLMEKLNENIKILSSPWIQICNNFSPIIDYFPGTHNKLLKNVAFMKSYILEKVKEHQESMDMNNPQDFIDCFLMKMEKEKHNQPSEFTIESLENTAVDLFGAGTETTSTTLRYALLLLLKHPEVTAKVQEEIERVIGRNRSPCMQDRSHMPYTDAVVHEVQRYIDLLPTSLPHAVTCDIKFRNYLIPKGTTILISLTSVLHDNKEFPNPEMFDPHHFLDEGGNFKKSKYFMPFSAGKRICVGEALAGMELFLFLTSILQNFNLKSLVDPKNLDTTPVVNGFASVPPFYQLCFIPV
Sequence of Cytochrome P450 1A2 (Homo sapiens) (P05177 whole entry, looked up): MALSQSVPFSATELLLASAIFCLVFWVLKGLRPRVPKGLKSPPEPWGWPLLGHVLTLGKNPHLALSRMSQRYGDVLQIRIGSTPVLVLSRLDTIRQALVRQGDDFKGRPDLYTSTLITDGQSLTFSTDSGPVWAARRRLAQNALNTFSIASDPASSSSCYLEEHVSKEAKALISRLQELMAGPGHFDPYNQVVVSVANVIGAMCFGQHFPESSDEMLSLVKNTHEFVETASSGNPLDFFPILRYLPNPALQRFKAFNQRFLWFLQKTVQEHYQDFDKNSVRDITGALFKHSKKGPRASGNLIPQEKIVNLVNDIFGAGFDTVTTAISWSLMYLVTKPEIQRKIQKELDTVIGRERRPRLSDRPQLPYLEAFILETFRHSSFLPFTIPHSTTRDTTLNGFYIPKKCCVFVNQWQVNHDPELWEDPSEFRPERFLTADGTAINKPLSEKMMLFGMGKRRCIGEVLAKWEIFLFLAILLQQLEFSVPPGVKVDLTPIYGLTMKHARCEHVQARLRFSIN
Sequence of Nuclear receptor subfamily 1 group I member 2 (Homo sapiens) (O75469 whole entry, looked up): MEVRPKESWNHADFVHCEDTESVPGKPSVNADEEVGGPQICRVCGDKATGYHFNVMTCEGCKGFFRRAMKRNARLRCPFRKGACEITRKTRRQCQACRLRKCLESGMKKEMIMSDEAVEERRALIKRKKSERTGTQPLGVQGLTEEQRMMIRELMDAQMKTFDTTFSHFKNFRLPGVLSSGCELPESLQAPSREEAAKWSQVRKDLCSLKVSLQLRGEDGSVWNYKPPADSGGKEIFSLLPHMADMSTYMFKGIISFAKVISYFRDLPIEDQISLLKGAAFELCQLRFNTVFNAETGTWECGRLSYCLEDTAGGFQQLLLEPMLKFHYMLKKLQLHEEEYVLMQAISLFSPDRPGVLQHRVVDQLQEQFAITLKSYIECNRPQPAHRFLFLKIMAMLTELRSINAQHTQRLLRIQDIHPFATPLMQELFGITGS
Sequence of Voltage-gated inwardly rectifying potassium channel KCNH2 (Homo sapiens) (Q12809 whole entry, looked up): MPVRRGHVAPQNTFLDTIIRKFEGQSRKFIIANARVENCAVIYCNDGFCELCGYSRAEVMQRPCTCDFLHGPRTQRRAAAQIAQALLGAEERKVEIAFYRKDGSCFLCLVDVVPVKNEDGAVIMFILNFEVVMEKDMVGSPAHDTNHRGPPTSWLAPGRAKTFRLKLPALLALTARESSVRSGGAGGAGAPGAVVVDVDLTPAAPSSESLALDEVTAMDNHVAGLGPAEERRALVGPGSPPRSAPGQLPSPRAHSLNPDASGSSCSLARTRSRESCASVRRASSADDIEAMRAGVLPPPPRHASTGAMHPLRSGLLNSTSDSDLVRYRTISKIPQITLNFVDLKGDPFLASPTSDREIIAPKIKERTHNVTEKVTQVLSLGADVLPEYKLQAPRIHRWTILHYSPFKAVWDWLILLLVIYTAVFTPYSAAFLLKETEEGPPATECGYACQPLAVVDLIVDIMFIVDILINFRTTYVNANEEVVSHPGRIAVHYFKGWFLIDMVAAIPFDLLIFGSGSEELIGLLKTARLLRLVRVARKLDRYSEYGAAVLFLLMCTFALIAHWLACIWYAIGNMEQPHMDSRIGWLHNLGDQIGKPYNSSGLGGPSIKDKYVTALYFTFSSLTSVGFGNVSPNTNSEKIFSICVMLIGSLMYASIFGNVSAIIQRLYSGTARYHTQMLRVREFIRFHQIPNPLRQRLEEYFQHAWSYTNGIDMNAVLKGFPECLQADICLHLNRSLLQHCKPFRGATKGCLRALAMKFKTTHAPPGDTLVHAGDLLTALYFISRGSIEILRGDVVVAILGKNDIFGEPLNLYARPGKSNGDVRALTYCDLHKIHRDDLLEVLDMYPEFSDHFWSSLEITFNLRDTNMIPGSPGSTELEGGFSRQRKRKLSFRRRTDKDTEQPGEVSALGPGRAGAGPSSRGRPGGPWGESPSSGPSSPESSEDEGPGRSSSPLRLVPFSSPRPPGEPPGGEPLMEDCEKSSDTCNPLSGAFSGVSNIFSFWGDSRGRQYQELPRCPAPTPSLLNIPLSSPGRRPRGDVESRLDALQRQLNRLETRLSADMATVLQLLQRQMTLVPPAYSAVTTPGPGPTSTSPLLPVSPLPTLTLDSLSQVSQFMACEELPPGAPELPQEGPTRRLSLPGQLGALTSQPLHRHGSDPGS
Sequence of Cytochrome P450 2C19 (Homo sapiens) (P33261 whole entry, looked up): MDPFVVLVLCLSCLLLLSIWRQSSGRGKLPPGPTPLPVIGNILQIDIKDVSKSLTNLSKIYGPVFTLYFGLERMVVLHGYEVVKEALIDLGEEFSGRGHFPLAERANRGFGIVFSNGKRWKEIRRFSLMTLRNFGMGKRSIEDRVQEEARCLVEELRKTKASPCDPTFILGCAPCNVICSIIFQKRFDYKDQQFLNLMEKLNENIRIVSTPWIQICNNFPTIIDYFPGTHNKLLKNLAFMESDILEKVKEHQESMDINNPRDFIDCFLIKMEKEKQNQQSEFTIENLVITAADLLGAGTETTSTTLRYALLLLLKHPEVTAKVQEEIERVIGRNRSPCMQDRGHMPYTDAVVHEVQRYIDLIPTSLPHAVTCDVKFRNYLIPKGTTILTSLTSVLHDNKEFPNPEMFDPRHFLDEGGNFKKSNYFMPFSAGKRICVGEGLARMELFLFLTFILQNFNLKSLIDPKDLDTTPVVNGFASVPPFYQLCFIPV

Clc1nc(C(Cl)(Cl)Cl)c(Cl)c(Cl)c1Cl
active: Potency [6] 30.6 µM | Potency [7] 30.6 µM | Potency [9] 31.7 µM | Potency [10] 35.6 µM | Potency [11] 49 µM
inactive: Potency [1] | Potency [2] | Potency [3] | outcome [4] | Potency [5] | Potency [8]

O=C(Nc1ccc([N+](=O)[O-])cc1)Nc1ccc([N+](=O)[O-])cc1 (tested in a mixture with another compound)
inactive: Potency [1] | Potency [2] | Potency [3] | outcome [4] | Potency [5] | Potency [12] | Potency [7] | Potency [13] | Potency [8] | Potency [14] | Potency [9] | Potency [10] | Potency [11]

C=C[Si](C)(C)Cl
inactive: activity change, negative = cytotoxicity [1] -13.4% [at 8.39 µM] | viability change, negative = cytotoxic [2] 9.11% [at 6.97 µM] | activity change, negative = cytotoxicity [3] 9.12% [at 6.97 µM] | activation [4] 0.312% [at 6.97 µM] | activity, negative = inhibition [5] 2.56% [at 4.65 µM] | activity change, negative = cytotoxicity [15] 1.3% [at 8.39 µM] | caspase activation [12] -0.0006% [at 8.39 µM] | activity change, negative = cytotoxicity [6] 6.64% [at 8.39 µM] | caspase-3/7 activation [7] 0.183% [at 8.39 µM] | activity change, negative = cytotoxicity [13] -0.712% [at 8.39 µM] | activation [8] 4.97% [at 8.39 µM] | activity change, negative = inhibition [14] 0.847% [at 10.5 µM] | activity change, negative = inhibition [9] -15.5% [at 10.5 µM] | activity change, negative = inhibition [10] -1.65% [at 10.5 µM] | activity change, negative = inhibition [16] -9.04% [at 10.5 µM] | activity change, negative = inhibition [11] -2.91% [at 6.97 µM]

CCOC(=O)[C@H](C)O
inactive: Potency [1] | Potency [2] | Potency [3] | outcome [4] | Potency [12] | Potency [6] | Potency [7] | Potency [13] | Potency [8] | Potency [14] | Potency [9] | Potency [10] | Potency [16] | Potency [11]

c1ccc2cc3c4ccccc4c4ccccc4c3cc2c1
active: Potency [12] 6.89 µM | Potency [6] 27.4 µM | Potency [8] 4.88 µM
inactive: Potency [1] | Potency [2] | Potency [3] | outcome [4] | Potency [5] | Potency [7] | Potency [14] | Potency [11]

CCCCCCCCSCc1cc(C)c(O)c(CSCCCCCCCC)c1
inactive: Potency [1] | Potency [2] | Potency [3] | outcome [4] | Potency [5] | Potency [15] | Potency [12] | Potency [7] | Potency [13] | Potency [8] | Potency [11]
active: Potency [6] 68.6 µM | Potency [14] 5.03 µM | Potency [9] 7.1 µM | Potency [16] 25.2 µM

Clc1cccc(Cl)n1
inactive: Potency [1] | Potency [2] | Potency [3] | outcome [4] | Potency [15] | Potency [12] | Potency [7] | Potency [13] | Potency [8] | Potency [14] | Potency [9] | Potency [10] | Potency [16] | Potency [11]

CCCCC/C=C\C=C\C(=O)OCC
active: Potency [6] 63.7 µM | Potency [8] 63.7 µM | Potency [14] 46.7 µM | Potency [9] 23.4 µM | Potency [16] 37.1 µM
inactive: Potency [1] | Potency [2] | Potency [3] | outcome [4] | Potency [5] | Potency [17] | Potency [7] | Potency [13]

CC(C)(C)C1=CC(=O)C(C(C)(C)C)=CC1=O
inactive: Potency [1] | Potency [2] | Potency [3] | outcome [4] | Potency [5] | Potency [15] | Potency [12] | Potency [7] | Potency [13] | Potency [11]
active: Potency [8] 18.8 µM | Potency [9] 6.92 µM

O=C(Cl)c1ccc(Cl)cc1Cl
inactive: Potency [1] | Potency [2] | Potency [3] | outcome [4] | Potency [5] | Potency [15] | Potency [12] | Potency [13] | Potency [8] | Potency [11]
active: Potency [16] 63.3 µM

Oc1ccc(Cl)cc1C1CCCC1
inactive: Potency [1] | Potency [2] | Potency [3] | outcome [4] | Potency [5] | Potency [15] | Potency [7] | Potency [13] | Potency [14] | Potency [11]
active: Potency [8] 68.6 µM | Potency [9] 8.94 µM | Potency [10] 28.3 µM | Potency [16] 22.4 µM

NCc1ccco1
inactive: Potency [1] | Potency [2] | Potency [3] | outcome [4] | Potency [5] | Potency [17] | Potency [12] | Potency [6] | Potency [7] | Potency [13] | Potency [8] | Potency [9] | Potency [16] | Potency [11]

CCN(CC)c1ccc2c(c1)Oc1cc(N(CC)CC)ccc1C21OC(=O)c2ccccc21
active: Potency [6] 2.37 µM | Potency [13] 5.31 µM | Potency [8] 26.6 µM | Potency [9] 38.9 µM | Potency [10] 15.5 µM
inactive: Potency [1] | Potency [2] | Potency [3] | outcome [4] | Potency [5] | Potency [12] | Potency [7] | Potency [11]

CC(C)C(=O)C(C)C
inactive: Potency [1] | Potency [2] | Potency [3] | outcome [4] | Potency [12] | Potency [6] | Potency [7] | Potency [13] | Potency [8] | Potency [9] | Potency [10] | Potency [16] | Potency [11]

Clc1ccc2c(Cl)ccnc2c1
inactive: Potency [1] | Potency [2] | Potency [3] | outcome [4] | Potency [15] | Potency [12] | Potency [6] | Potency [7] | Potency [13] | Potency [8] | Potency [14] | Potency [9] | Potency [10] | Potency [11]
active: Potency [16] 5.64 µM

CSc1ccc(O)cc1C
active: Potency [16] 63.3 µM
inactive: Potency [1] | Potency [2] | Potency [3] | outcome [4] | Potency [12] | Potency [7] | Potency [13] | Potency [14] | Potency [11]

CC(C)(C)c1ccc(OC2CCCCC2O)cc1 (stereo unspecified)
active: Potency [6] 61.1 µM | Potency [8] 27.3 µM | Potency [9] 31.7 µM | Potency [10] 35.6 µM | Potency [16] 35.6 µM
inactive: Potency [1] | Potency [2] | Potency [3] | outcome [4] | Potency [5] | Potency [15] | Potency [7] | Potency [13] | Potency [11]

O=C(NCc1ncc(C(F)(F)F)cc1Cl)c1c(Cl)cccc1Cl
inactive: Potency [1] | Potency [2] | Potency [3] | outcome [4] | Potency [5] | Potency [15] | Potency [6] | Potency [13] | Potency [10] | Potency [11]
active: Potency [12] 19.3 µM | Potency [8] 1.22 µM | Potency [9] 20 µM
